Sampled rows, rich in hits. Any-hit rate of the full collection: about 2.4%.
ANO1 activ – mouse TMEM16A channel activation, primary screen. 340,000 tested, 0.3% active. B-score at 10 µM. HEK293 TMEM16A/YFP-H148Q/I152L, iodide quench fluorescence; stronger effect = lower value. AID 623877. Q8BHY3;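 active means fluorescence-ratio B-score plate-corrected deviation score at least 3 library SD below zero, with starting fluorescence score within 5 deviations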;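 further: channel opened by trigger with iodide after compound preincubation; score built on the fluorescence ratio of max minus min over baseline; more negative score means more quench and so TMEM16A activation or potentiation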
Target sequence (Q8BHY3 whole entry, looked up): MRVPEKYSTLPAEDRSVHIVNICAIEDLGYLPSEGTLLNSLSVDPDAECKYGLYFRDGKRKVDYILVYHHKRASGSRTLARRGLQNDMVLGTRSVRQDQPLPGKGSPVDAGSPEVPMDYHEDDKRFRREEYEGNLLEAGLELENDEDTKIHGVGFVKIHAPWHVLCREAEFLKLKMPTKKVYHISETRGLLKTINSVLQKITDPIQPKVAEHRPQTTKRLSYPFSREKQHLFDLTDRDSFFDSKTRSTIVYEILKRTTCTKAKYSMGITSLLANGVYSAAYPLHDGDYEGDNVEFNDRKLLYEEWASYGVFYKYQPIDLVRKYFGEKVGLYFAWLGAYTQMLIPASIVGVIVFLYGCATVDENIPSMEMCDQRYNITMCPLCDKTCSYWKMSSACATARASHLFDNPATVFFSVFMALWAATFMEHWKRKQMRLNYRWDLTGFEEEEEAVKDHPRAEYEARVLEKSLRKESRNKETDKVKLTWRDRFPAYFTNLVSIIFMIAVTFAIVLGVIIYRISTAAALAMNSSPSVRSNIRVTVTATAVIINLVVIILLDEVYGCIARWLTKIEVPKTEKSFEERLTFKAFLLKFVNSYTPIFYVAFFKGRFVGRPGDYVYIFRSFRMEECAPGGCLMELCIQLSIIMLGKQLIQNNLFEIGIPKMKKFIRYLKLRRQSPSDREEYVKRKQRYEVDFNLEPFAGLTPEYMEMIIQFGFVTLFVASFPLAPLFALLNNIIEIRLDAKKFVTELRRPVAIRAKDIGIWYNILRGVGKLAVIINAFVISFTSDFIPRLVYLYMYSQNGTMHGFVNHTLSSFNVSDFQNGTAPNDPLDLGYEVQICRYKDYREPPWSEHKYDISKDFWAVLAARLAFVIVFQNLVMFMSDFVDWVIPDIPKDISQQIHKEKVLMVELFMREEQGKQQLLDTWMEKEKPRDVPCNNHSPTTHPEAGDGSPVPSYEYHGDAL
CHT inh – inhibitors of human choline transporter CHT; 310,000 tested, 0.86% active; AID 488975; CHT-expressing cells, membrane potential dye, choline response; stronger effect = lower value; B-score at 10 µM; Q9GZV3;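 active means B-score over 3 SD under the library average, and starting fluorescence ratio not unusually high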;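 further: choline stimulus applied at its EC90 after an EC20 pre-addition; B-score computed on integrated fluorescence ratio after choline addition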
TMEM16A inh – mouse TMEM16A channel inhibition, primary screen. Q8BHY3. HEK293 TMEM16A/YFP iodide influx fluorescence, ionomycin. normalized B-score (activity score, 25-100; higher = stronger inhibition) at 10 µM. 310,000 tested, 1.2% active;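 active means ratio plate-corrected score three or more library SD toward inhibition, starting fluorescence score within five deviations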;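 further: score derived from kinetic fluorescence span divided by baseline fluorescence per well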
CHT PAM – allosteric activators of human choline transporter CHT; CHT-expressing cells, membrane potential dye, choline EC20; stronger effect = higher value; LV-AA mutant CHT in HEK293 cells; B-score at 10 µM; 310,000 tested, 0.49% active; AID 488977;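 active means initial fluorescence not abnormally high and integrated response B-score, plate-corrected, over 3 SD above library mean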
CHT inh conf – confirmation of human choline transporter CHT inhibitors; shares compounds with CHT inh; 2,400 tested, 70% active; CHT-expressing cells, choline membrane potential dye; LV-to-AA substituted CHT, HEK293 cells; AID 493221; CHT activity remaining % of control (stronger effect = lower value), % at 10 µM;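 active means choline transporter activity left, mean of duplicates at 10 µM, below buffer-only control mean minus 3 SD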;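 further: depolarization triggered by choline at its EC90 following an EC20 pre-addition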
HEK293 CHT ctr – CHT inhibitor counter-screen hit in parental HEK293 cells; AID 493222; 2,400 tested, 4% active; shares compounds with CHT inh; membrane potential ratio readout (active if shifted either direction beyond buffer ±3SD; no single direction) at 10 µM; membrane potential dye, choline response; active = decrease or increase beyond buffer ±3SD;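 further: parental cells lack the transporter so any hit is non-specific; ratio is peak minus trough fluorescence over baseline after EC90 choline challenge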
Of the large screens only hits and unclear results are named; the others gave an inactive call (follow-up assays come after a bar, where shown).

Cc1ccc(Cl)c2c1=NC(=O)C=2c1[nH]c(=S)[nH]c1O	CHT inh -5.8 | CHT inh conf inactive | HEK293 CHT ctr inactive
Nn1c(-c2ccccc2)nc2cc(Cl)ccc2c1=O	CHT inh -7.24 | CHT inh conf inactive | HEK293 CHT ctr inactive
CCCc1cc(C(=O)Cc2ccc(F)cc2)c(O)cc1O	CHT inh -6.51, TMEM16A inh 100 | CHT inh conf 61.6% | HEK293 CHT ctr inactive
COC(=O)c1[nH]c2cc(OC)c(OC)cc2c1NC(=O)c1cccc(OC)c1	none
O=CN/C=C/c1cc(O)ccc1O	CHT inh -7.4 | CHT inh conf 48% | HEK293 CHT ctr inactive
CCc1ccccc1NS(=O)(=O)c1ccc2[nH]cc(C(=O)NCC3CCCO3)c(=O)c2c1 (stereo not given)	none
CSCCC(NS(=O)(=O)c1ccccc1F)C(=O)NCc1cccs1 (stereo not given)	none (no result: CHT inh, TMEM16A inh, CHT PAM)
COc1ccc(COC(=O)NNC(=O)c2ccccc2Cl)cc1	none
COCCN1Cc2cccc(C(=O)Nc3ccc(C)cc3)c2C1=O	none
CCC1CCCCN1CCCNC(=O)c1ccc(N2CCOCC2)c(NS(=O)(=O)c2ccc(OC)cc2)c1 (stereo not given)	CHT inh -6.79 | CHT inh conf 42.3% | HEK293 CHT ctr inactive
CCn1c(=N)n(CC(O)COc2cccc(C)c2)c2ccccc21 (stereo not given)	none
O=S(=O)(NCCN1CCOCC1)c1cccs1	CHT inh -9.3 | CHT inh conf inactive | HEK293 CHT ctr inactive
Cc1ccc(CN(C)C(=O)CC2C(=O)NCCN2CC2CCCCC2)cc1 (stereo not given)	none
O=C(O)c1[nH]c2ccc(Cl)cc2c1CC(=O)N1CCN(c2ccccc2)CC1	CHT inh -7.63 | CHT inh conf 36.5% | HEK293 CHT ctr inactive
CCCCCCn1c(N2CCCC2)nc2c1c(=O)n(C)c(=O)n2C	none
CCOC(=O)c1c(/N=C/c2cc([N+](=O)[O-])ccc2O)sc(C)c1C	CHT inh -5 | CHT inh conf inactive | HEK293 CHT ctr inactive
CSc1ccccc1C(=O)NCCS(=O)(=O)N1CCN(c2ccc(F)cc2)CC1	CHT inh -5.29 | CHT inh conf 38.4% | HEK293 CHT ctr inactive
Cc1noc(NS(=O)(=O)c2ccc(NC(=O)c3cc(=O)c4ccccc4o3)cc2)c1C	none
Cc1cccc(-c2nc(CN3CCCC(C(=O)NC4CCCC4)C3)c(C)o2)c1 (stereo not given)	CHT inh -5.1 | CHT inh conf inactive | HEK293 CHT ctr inactive
COc1ccc(C(C(=O)NC2CCCC2)N(Cc2ccccc2)C(=O)c2nsc(Cl)c2Cl)cc1 (stereo not given)	none
CC1CCN(c2nc3nonc3nc2Nc2ccc(F)cc2)CC1	CHT inh -5.4 | CHT inh conf inactive | HEK293 CHT ctr inactive
OC(Cc1cccnc1)(Cc1cccnc1)c1cc2ccccc2[nH]1	none
CN(Cc1ccccc1F)C(=O)CCCNC(=O)c1ccc(Cl)cc1	CHT inh -5.78 | CHT inh conf 54.7% | HEK293 CHT ctr inactive
Cc1cccc(NC(=O)c2n[nH]c([N+](=O)[O-])c2Br)c1C	CHT inh -5 | CHT inh conf 61% | HEK293 CHT ctr inactive
COc1cc(/C=C/C(=O)OCC(=O)NCc2ccc(F)cc2)ccc1O	none (no result: CHT inh, TMEM16A inh, CHT PAM)
Fc1ccccc1CCNc1c2c(nc3ncnn13)CCCC2	CHT inh -6.93 | CHT inh conf 63.2% | HEK293 CHT ctr inactive
CCN(CC)CCC(c1ccc(N(C)C)cc1)c1c(OC)cc(OC)c2c(-c3ccccc3)cc(=O)oc12 (stereo not given)	none
Cc1nn(Cc2ccccc2)c(Cl)c1/C=C1\NC(=S)NC1=O	CHT inh -7.71 | CHT inh conf inactive | HEK293 CHT ctr inactive
N=c1n(CCN2CCCCC2)c2ccccc2n1CC(=O)c1ccc(Cl)c(Cl)c1	CHT inh -5.4 | CHT inh conf inactive | HEK293 CHT ctr inactive
CC(C)(C)n1nnnc1C(c1ccc(F)cc1)N(Cc1ccc(F)cc1)Cc1ccco1 (stereo not given)	ANO1 activ -5.1
CS(=O)(=O)C1=NN2C(=N)/C(=C\c3ccc(OC(=O)c4ccco4)cc3)C(=O)N=C2S1	CHT inh -6.8 | CHT inh conf 60% | HEK293 CHT ctr inactive
CC(C)Cn1cnc2c1c(=O)n(CC(=O)NC(=O)NC(C)(C)C)c(=O)n2Cc1ccccc1	none
CC1(C(=O)N2CCC(CC3CC(c4ccc(Cl)cc4)=NO3)(C(=O)NCC3CCCCC3)CC2)CC1 (stereo not given)	CHT inh -5.18 | CHT inh conf 71.4% | HEK293 CHT ctr inactive
O=C1NN(c2ccccc2)C(=O)/C1=C/c1coc2ccccc2c1=O	CHT inh -5.3 | CHT inh conf 31% | HEK293 CHT ctr inactive
Oc1ccc(C[C@@H]2CNCCN2CCc2cc(C(F)(F)F)cc(C(F)(F)F)c2)cc1	none
O=C(CCCN1C(=O)/C(=C/c2ccccc2)SC1=S)N1CCOCC1	CHT inh -5.6 | CHT inh conf inactive | HEK293 CHT ctr inactive
CCN(CC(=O)Nc1ccc2c(c1)CCC2)Cc1nc2ccccc2c(=O)[nH]1	CHT inh -5.1 | CHT inh conf inactive | HEK293 CHT ctr inactive
O=C(Nc1ccc(F)cc1F)c1ccc2nc(N3CCOCC3)sc2c1	CHT inh -10.5 | CHT inh conf inactive | HEK293 CHT ctr inactive
CC(C)c1ccc(NC(=O)CSc2nc(=O)n(CCCN3CCOCC3)c3c2CCC3)cc1	CHT inh -4.95 | CHT inh conf 38.2% | HEK293 CHT ctr inactive
CC1CCN(S(=O)(=O)c2ccc3c(ccn3CCC(=O)NC(C)C)c2)CC1	none
Cc1ccc(-c2ccc(S(=O)(=O)NCC3CCCO3)cc2)cc1 (stereo not given)	none
O=C(CSc1ccc(-c2nc3ccccc3[nH]2)cn1)Nc1ccc(S(=O)(=O)NC2CC2)cc1	CHT inh -5.72 | CHT inh conf inactive | HEK293 CHT ctr inactive
CC(=O)Oc1ccc2nc(-c3ccco3)oc(=O)c2c1	CHT inh -10 | CHT inh conf inactive | HEK293 CHT ctr inactive
O=C1C=C(O)CC(c2ccc(Cl)c(Cl)c2)C1 (stereo not given)	none
O=C(CSc1ncnc2scc(-c3ccccc3)c12)NC1CCS(=O)(=O)C1 (stereo not given)	CHT inh -6.2 | CHT inh conf inactive | HEK293 CHT ctr inactive
Cc1cc(C)cc(NC(=O)CCc2c(C)nn(-c3ccc(N4CCCCC4)nn3)c2C)c1	none | CHT inh conf inactive | HEK293 CHT ctr inactive
CC1(C(=O)Nc2ccc3c(c2)OCCO3)CC1(Cl)Cl (stereo not given)	none
Cc1ccc(C2/C(=C(\O)c3c(C)nc4ccccn34)C(=O)C(=O)N2CCN(C)C)o1 (stereo not given)	none
Cc1ccc(-c2csc(NC(=O)c3ccccc3Cl)c2C(=O)O)cc1	CHT inh -5.85 | CHT inh conf 66.1% | HEK293 CHT ctr inactive
Cc1ccccc1NS(=O)(=O)c1cc2c3c(c1)CC(=O)N3CCC2	none

Compound activity (PubChem BioAssay)
